# This is a sample that favours compounds with a hit; in the whole collection about 1.6% have one here.
# KCNQ2 inh = inhibitors of rat KCNQ2 potassium channel; CHO-K1 KCNQ2, FluxOR thallium flux, 20 min; stronger effect = lower value; O88943; B-score at 10 µM; hit rate 1.1% among 310,000;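 active = fluorescence ratio B-score at most minus 3 library SDs, with starting brightness B-score within 2 library SDs, cut at about -5.5 in these data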
# Target sequence (O88943 whole entry, looked up): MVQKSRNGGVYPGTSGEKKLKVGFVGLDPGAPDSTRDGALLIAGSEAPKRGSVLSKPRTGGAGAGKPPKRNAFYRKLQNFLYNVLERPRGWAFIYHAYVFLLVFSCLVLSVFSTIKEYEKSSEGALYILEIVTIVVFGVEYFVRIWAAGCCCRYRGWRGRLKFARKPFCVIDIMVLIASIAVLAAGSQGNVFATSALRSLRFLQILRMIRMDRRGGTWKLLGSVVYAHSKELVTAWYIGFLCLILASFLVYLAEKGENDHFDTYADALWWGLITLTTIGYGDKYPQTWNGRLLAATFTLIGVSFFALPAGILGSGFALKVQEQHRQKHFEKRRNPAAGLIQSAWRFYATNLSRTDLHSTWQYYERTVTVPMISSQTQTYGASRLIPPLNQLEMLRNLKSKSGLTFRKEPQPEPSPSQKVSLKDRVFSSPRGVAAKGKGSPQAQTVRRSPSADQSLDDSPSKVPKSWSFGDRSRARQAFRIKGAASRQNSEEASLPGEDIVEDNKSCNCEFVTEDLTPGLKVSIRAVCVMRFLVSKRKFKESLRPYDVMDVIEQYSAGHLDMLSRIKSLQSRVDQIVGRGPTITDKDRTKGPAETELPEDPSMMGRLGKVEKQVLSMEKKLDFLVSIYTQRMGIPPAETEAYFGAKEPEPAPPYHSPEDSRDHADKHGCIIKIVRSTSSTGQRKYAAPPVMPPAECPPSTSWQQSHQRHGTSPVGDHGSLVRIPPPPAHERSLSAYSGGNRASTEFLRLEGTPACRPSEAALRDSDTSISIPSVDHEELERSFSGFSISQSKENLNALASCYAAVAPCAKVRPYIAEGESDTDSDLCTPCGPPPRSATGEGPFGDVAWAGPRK
# KCNQ2 pot = KCNQ2 (rat) channel potentiation; O88943; CHO-K1 KCNQ2, FluxOR thallium flux fluorescence; stronger effect = higher value; B-score at 10 µM; hit rate 0.54% among 310,000;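 active = fluorescence ratio B-score at least 3 SD of library B-scores, with initial fluorescence B-score within 3 of them, cut at about 5.3 in these data; same plate scores as AID 2156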;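 also: B-score of peak minus minimum over baseline fluorescence ratio after K+ and Tl+ stimulus; positive B-score means potentiation of KCNQ2 with more thallium influx and brighter signal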
# * hit, by the source's call; i = inactive; x = no result given.
SMILES,KCNQ2 inh,KCNQ2 pot
CCCCn1c(=O)c(C(=O)NCc2ccccc2OC)c(O)c2ccccc21,-6.2*,-6.2
CCCCn1c(=O)c(C(=O)NCCc2ccccc2)c(O)c2ccccc21,i,x
CCOc1cc2c(cc1OCC)-n1cccc1C(c1cccc([N+](=O)[O-])c1)NC2 (stereo unspecified),i,0.12
O=C1NC(=O)[C@]2(Cc3ccccc3N3CCN(c4ccccc4)CC32)C(=O)N1Cc1ccccc1 (stereo partly specified),-5.7*,-5.7
O=C1NC(=O)N(c2ccccc2)C(=O)/C1=C/c1coc2ccc(O)cc2c1=O,-7.1*,-7.1
O=C(CCN1CCCCC1)Nc1ccc(Cl)cc1C(=O)c1ccccc1,-5.6*,-5.6
CN(CCc1ccccc1)Cc1ccccc1[N+](=O)[O-],i,x
CC(=O)Nc1ccccc1C(=O)OCc1ccc(C(=O)c2ccccc2)cc1,-6.5*,-6.5
O=C1CN(O)C(c2ccccc2Cl)=c2cc(Br)ccc2=N1,i,1.3
Cc1ccc2cc(CNCCc3ccccc3C)c(=O)[nH]c2c1,i,1.1
CN1CCC(N(C)c2nc(-c3ccc([N+](=O)[O-])cc3)nc3ccccc23)CC1,-6*,-6
CCCCCn1c(=O)c(C(=O)Nc2nc(CC(=O)OCC)cs2)c(O)c2ccccc21,i,x
CC/C=C/CC(=O)N[C@@H](c1ccccc1)[C@@H](O)C(=O)O[C@H]1C[C@@]2(O)[C@@H](OC(=O)c3ccccc3)C3[C@](C)(C(=O)[C@H](OC(C)=O)C(=C1C)C2(C)C)[C@@H](O)C[C@H]1OC[C@@]31OC(C)=O (stereo partly specified),-5.6*,-5.6
Oc1ccccc1CN(CCc1ccccc1)Cc1ccccc1,-6*,-6
CCCCC(=O)N/N=C/c1c(O)n(-c2cccc3ccccc23)c(=O)[nH]c1=O,i,x
COc1cccc(OCc2cc(C(=O)N3C[C@H]4C[C@@H](C3)c3cccc(=O)n3C4)no2)c1,i,x
CN1C(=O)C(=Cc2ccccc2OS(=O)(=O)c2ccccc2)C(=O)N(C)C1=O,i,0.86
CCCCCSc1cc(O)c(C(CNC)C(C)C)cc1OC (stereo unspecified),i,0.41
[N-]=[N+]=NCCN1CCC(O)CCC1=O (stereo unspecified),i,0.02
COc1ccc(CC(C)NCCc2ccc(OC)c(OC)c2)cc1 (stereo unspecified),i,4
CC(C)n1c(=O)c(C=Nc2ccc(S(N)(=O)=O)cc2)c(O)n(Cc2ccco2)c1=O,i,1
Nc1ccc(CCN2CCN(c3cccc(C(F)(F)F)c3)CC2)cc1,i,0.04
CC(C)c1oc(=O)cc2c1[C@@H](O)[C@H]1OC(=O)[C@@]3(C)C[C@@H](O)[C@@H](O)[C@@]2(C)C13 (stereo partly specified),i,1.8
CCOc1cccc(C2NCc3ccccc3-n3cccc32)c1O (stereo unspecified),-6.8*,-6.8
COC(=O)C1=C(c2ccccc2)C[C@@H]2CC[C@H]1N2C(=O)NC1CCCCC1,i,x
SMILES,KCNQ2 inh,KCNQ2 pot
COC(=O)C1=CO[C@H](C)[C@H]2CN3CC[C@@]4(C(=O)Nc5ccccc54)[C@@H]3C[C@H]12,i,x
CCOC(=O)c1ccccc1C(=O)OCC,i,0.49
Clc1ccc(CO/N=C(\Cn2ccnc2)c2ccc(Cl)cc2Cl)c(Cl)c1,-6*,-6
CC(C)(C)c1cc(OC(=O)Cc2ccccc2)ccc1O,i,x
Cc1c2cnn(CC(=O)N3CCC4(CC3)OCCO4)c(=O)c2c(C)n1Cc1ccccc1Cl,i,x
CN1CC2([N+](=O)[O-])CC=C(Cl)C([N+](=O)[O-])(C1)C2 (stereo unspecified),i,x
C/C1=C\[C@@H](C)C/C=C/[C@H]2[C@@H]3O[C@]3(C)[C@@H](C)[C@H]3[C@H](Cc4c[nH]c5ccccc45)NC(=O)[C@]32C(=O)/C=C/C(=O)[C@@H]1O,i,8.3*
COc1ccc(C2SCC(=O)Nc3c2c(C)nn3-c2ccccc2)cc1 (stereo unspecified),i,0.6
